Test results published in the supplement of paper PMC9135407.
Where “and” joins values, the source holds several entries; their conditions need not be identical. Equal values may be shown once. Where a name gives a salt, the structure may show the parent alone. Out of some 5,800 compounds screened, about 620 (11%) showed activity. The list comes from a sample in which actives are over-represented; it also holds similar structures and randomly drawn compounds. Values without a mark were called inactive.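 How the source made its calls: active = score above a cut-off or among the top three wells of a plate; in these data no inactive exceeds 0.85.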

System: primary human hepatic stellate cells (donor 1)
Assay: scaled lipid accumulation score (0 = DMSO-like, 1 = nortriptyline-like); higher = stronger HSC inactivation (lipid re-accumulation), active = hit call of the paper
Conditions: 48 h
[1] = library stock concentration: 3.33 mM
[2] = library stock concentration: 10 mM
[3] = library stock concentration: 1 mM
[4] = library stock concentration: 400 uM
[5] = library stock concentration: 2 mM

Structure (SMILES): Cc1cc(C)cc(NC(=O)Cc2ccc(OC(C)(C)C(=O)O)cc2)c1 [Efaproxiral Sodium]
- scaled lipid accumulation score [1]: ≤ 0
- scaled lipid accumulation score [2]: ≤ -0.001

Structure (SMILES): O=C1Cc2c([nH]c3ccc([N+](=O)[O-])cc23)-c2ccccc2N1 [Alsterpaullone]
- scaled lipid accumulation score [1]: ≤ 0

Structure (SMILES): COc1ccc(/C=C/C(=O)Nc2c(O)cccc2C(=O)O)cc1OC
- scaled lipid accumulation score [3]: ≤ 0

Structure (SMILES): O=C(c1ccccc1)c1ccc2n1CCC2C(=O)O (stereo unspecified) [Ketorolac tromethamine]
- scaled lipid accumulation score: ≤ 0
- scaled lipid accumulation score (library stock concentration: 5.3 mM): ≤ 0
- scaled lipid accumulation score [2]: 0.024

Structure (SMILES): O=C(c1ccccc1)c1ccc2n1CCC2C(=O)O (stereo unspecified)
- scaled lipid accumulation score [2]: ≤ 0

Structure (SMILES): O=C(c1ccccc1)c1ccc2n1CCC2C(=O)O (stereo unspecified) [Ketorolac (tromethamine salt)]
- scaled lipid accumulation score [3]: ≤ 0

Structure (SMILES): O=C(c1ccccc1)c1ccc2n1CCC2C(=O)O (stereo unspecified) [Ketorolac]
- scaled lipid accumulation score [1]: ≤ 0
- scaled lipid accumulation score [2]: ≤ 0

Structure (SMILES): O=C(c1ccccc1)c1ccc2n1CCC2C(=O)O (stereo unspecified) [Ketorolac tris salt]
- scaled lipid accumulation score [2]: ≤ -0.055

Structure (SMILES): O=C(c1cccnc1)N1CCOCC1
- scaled lipid accumulation score [2]: 0.163

Structure (SMILES): COC(=O)[C@]12CCC(C)(C)C[C@H]1[C@H]1C(=O)C=C3[C@@]4(C)C=C(C#N)C(=O)C(C)(C)[C@@H]4CC[C@@]3(C)[C@]1(C)CC2 [Bardoxolone Methyl]
- scaled lipid accumulation score [1]: 0.195
- scaled lipid accumulation score [2]: 0.183

Structure (SMILES): CC(C)OC(=O)CCC/C=C\C[C@@H]1[C@@H](/C=C/[C@@H](O)COc2cccc(C(F)(F)F)c2)[C@H](O)C[C@@H]1O
- scaled lipid accumulation score [2]: ≤ 0

Structure (SMILES): O=C(/C=C\n1cnc(-c2cc(C(F)(F)F)cc(C(F)(F)F)c2)n1)NNc1cnccn1
- scaled lipid accumulation score [1]: ≤ -0.009
- scaled lipid accumulation score [2]: 0.384

Structure (SMILES): CC1(C)S[C@@H]2[C@H](NC(=O)[C@H](NC(=O)N3CCN(S(C)(=O)=O)C3=O)c3ccccc3)C(=O)N2[C@H]1C(=O)O [Mezlocillin Sodium]
- scaled lipid accumulation score [1]: ≤ 0
- scaled lipid accumulation score [2]: 0.043

Structure (SMILES): C[C@@H](CN1CCC(n2c(=O)[nH]c3cc(Cl)ccc32)CC1)NC(=O)c1ccc2ccccc2c1
- scaled lipid accumulation score [3]: 0.02

Structure (SMILES): O=C(NCCN1CCC(n2c(=O)[nH]c3cc(Cl)ccc32)CC1)c1ccc(F)cc1 [Halopemide]
- scaled lipid accumulation score [3]: ≤ 0

Structure (SMILES): C[C@@H](CN1CCC(n2c(=O)[nH]c3cc(Cl)ccc32)CC1)NC(=O)c1ccc2ccccc2c1.Cl
- scaled lipid accumulation score [2]: 1.12 (active)

Structure (SMILES): Brc1ccc(C2CN3CCSC3=N2)cc1 (single isomer, unassigned; (-)) [(-)-p-Bromotetramisole Oxalate]
- scaled lipid accumulation score [1]: ≤ -0.009
- scaled lipid accumulation score [2]: 0.192

Structure (SMILES): C=CCNC(=O)c1cc([N+](=O)[O-])cc2c(=O)[nH]c(Nc3ccc(Cl)c(Cl)c3)nc12
- scaled lipid accumulation score [2]: 0.02

Structure (SMILES): Cc1nc(-c2ccccc2)c(-c2ccncc2)o1
- scaled lipid accumulation score [1]: ≤ 0

Structure (SMILES): CCc1cccc(CC)c1NC(=O)N1Cc2[nH]nc(NC(=O)c3ccc(N4CCN(C)CC4)cc3)c2C1
- scaled lipid accumulation score [1]: 0.21
- scaled lipid accumulation score [2]: 0.34

Structure (SMILES): CO[C@@H](C(=O)N1Cc2[nH]nc(NC(=O)c3ccc(N4CCN(C)CC4)cc3)c2C1)c1ccccc1 [listing 1 of 2 here]
- scaled lipid accumulation score [2]: 0.915 (active)

Structure (SMILES): CO[C@@H](C(=O)N1Cc2[nH]nc(NC(=O)c3ccc(N4CCN(C)CC4)cc3)c2C1)c1ccccc1 [listing 2 of 2 here]
- scaled lipid accumulation score [4]: ≤ -0.005
- scaled lipid accumulation score [5]: ≤ -0.005
- scaled lipid accumulation score [1]: 0.533
- scaled lipid accumulation score [2]: 0.779

Structure (SMILES): O=C1c2c(O)cc(O)cc2O[C@H](c2ccc(O)c(O)c2)[C@H]1O
- scaled lipid accumulation score [2]: ≤ 0

Structure (SMILES): OCc1ccccc1O [Salicyl alcohol]
- scaled lipid accumulation score [2]: ≤ 0
- scaled lipid accumulation score (library stock concentration: 16.1 mM): ≤ 0

Structure (SMILES): COc1ccc(S(=O)(=O)N(C(C)=O)c2ccccc2/C=C/c2cc[n+]([O-])cc2)cc1
- scaled lipid accumulation score (library stock concentration: 80 uM): ≤ -0.016
- scaled lipid accumulation score [4]: ≤ -0.016
- scaled lipid accumulation score [5]: ≤ -0.016
- scaled lipid accumulation score [1]: ≤ 0
- scaled lipid accumulation score [2]: ≤ 0 and 0.15

Structure (SMILES): COc1ccc(S(=O)(=O)N(CCO)c2ccccc2CN(C)C/C=C/c2ccc(Cl)cc2)cc1 [KN-93 Phosphate]
- scaled lipid accumulation score [1]: 0.441

Structure (SMILES): COc1ccc(S(=O)(=O)N(CCO)c2ccccc2CN(C)CC=Cc2ccc(Cl)cc2)cc1.O=P(=O)OO.[H] [KN-93 Phosphate]
- scaled lipid accumulation score [2]: 1.07 (active)

Structure (SMILES): CCCCCCCC/C=C\CCCCCCCC(=O)N[C@@H](CO)C(=O)O [N-Oleoyl-L-Serine]
- scaled lipid accumulation score [3]: ≤ 0

Structure (SMILES): CCCC1([C@H](O)C/C=C/[C@H]2[C@H](O)CC(=O)[C@@H]2CCCCCCC(=O)OC)CCC1 [Butaprost]
- scaled lipid accumulation score [3]: ≤ 0
